# Sampled rows, rich in hits. Any-hit rate of the full collection: about 2.4%.
# FEN1 inhibitor = blocks human flap endonuclease 1. P39748. Recombinant FEN1 flap cleavage, fluorescence, 15 min. Potency, µM (series often up to 114 µM), for the others: at the top dose activity change, negative = inhibition, actives largely listed as inhibitors. hit rate 0.35% among 390,000. AID 588795; further: on the % scale 0 is the no-effect control and ±100 the full control effect; nearly all actives have a fitted effect of over 65% in size
# Target sequence (P39748 whole entry, looked up): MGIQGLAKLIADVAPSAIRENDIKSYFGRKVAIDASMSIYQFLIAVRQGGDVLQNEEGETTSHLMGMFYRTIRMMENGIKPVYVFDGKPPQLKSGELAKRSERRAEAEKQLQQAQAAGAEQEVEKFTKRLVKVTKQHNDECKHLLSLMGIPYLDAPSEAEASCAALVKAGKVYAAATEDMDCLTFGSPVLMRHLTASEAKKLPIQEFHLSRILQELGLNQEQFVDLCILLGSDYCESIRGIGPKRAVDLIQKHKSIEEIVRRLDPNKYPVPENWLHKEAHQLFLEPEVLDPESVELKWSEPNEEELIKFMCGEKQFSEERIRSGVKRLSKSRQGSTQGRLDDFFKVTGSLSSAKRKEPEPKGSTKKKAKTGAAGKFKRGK
#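 Quantitative HTS format: each compound was titrated, incubated with 10 nM nuclease for 15 min at room temperature, then challenged with flap substrate at 50 nM final. Signal change over 15 min gave concentration–effect curves.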
# POLB inh = blocks human DNA polymerase beta activity. Pol beta primer extension/strand displacement, fluorescence kinetic. Potency, µM (highest dose often 114 µM), without a hit: at the top dose activity change, negative = inhibition, most hits filed as inhibitors. hit rate 1.3% among 340,000; further: on the % scale 0 is the no-effect control and ±100 the full control effect
#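 Pol beta (10 nM) was preincubated with compound for 15 min at room temperature. The reaction was then started with 50 nM substrate and read immediately and after a further 10 min at room temperature.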
# Pol kappa inh = DNA polymerase kappa (human) inhibition | purified Pol kappa, fluorescent DNA synthesis assay, 10 min | hit rate 0.53% among 400,000 | Potency, µM (highest dose often 107 µM), inactives show at the highest dose activity, negative = inhibition, hits mostly inhibitors | Q9UBT6; further: on the % scale 0 is the no-effect control and ±100 the full control effect
#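 Activity was followed as the change in fluorescence between reads at 0 and 10 min after starting the reaction with 50 nM substrate. Beforehand, 10 nM polymerase had been preincubated with compound for 15 min at room temperature.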
# POLH inh = inhibitors of human DNA polymerase eta; Q9Y253; recombinant Pol eta, fluorescent DNA replication assay; Potency, µM (highest dose often 114 µM), for inactives: at the top dose activity change, negative = inhibition, usual class: inhibitors; hit rate 1.2% among 390,000; AID 588591; further: on the % scale 0 is the no-effect control and ±100 the full control effect
#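 Fluorescent replication assay: 50 nM final substrate added after a 15 min room-temperature compound preincubation with 10 nM enzyme. Signal taken at 0 min and again at 10 min.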
# Pol iota inh = DNA polymerase iota (human) inhibition; Pol iota fluorescent replication assay, 10 min; Potency, µM (top dose mostly 115 µM), for inactives: at the top dose activity, negative = inhibition, actives largely listed as inhibitors; hit rate 1% among 390,000; AID 588590
#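 Fluorescent replication assay read twice, at 0 min and 10 min after adding 50 nM (final) substrate. Enzyme (10 nM) and compounds were first incubated 15 min at room temperature; enzyme-free buffer wells were negative controls.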
# WRN helicase inh = inhibitors of human WRN helicase; Q14191; WRN helicase unwinding, fluorescent forked duplex, kinetic; Potency, µM (highest dose often 114 µM), for inactives: at the top dose activity change, negative = inhibition, hits mostly inhibitors; hit rate 0.46% among 360,000; further: on the % scale 0 is the no-effect control and ±100 the full control effect; nearly all actives have a fitted effect of over 55% in size
#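 WRN at 20 nM final preincubated with compound 15 min at room temperature; reaction started with 100 nM fluorophore/quencher forked duplex oligonucleotide and 2 mM ATP final. Unwinding followed kinetically by red fluorescence (ex 525, em 598 nm).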
# * hit, by the source's call; ? = inconclusive; · = not tested or not shown; ! = a repeat was not active; [ ] = dose if it differs, or a comment. The call rests on the fitted dose curve; in most records, active means well fitted curve in the direction sought with a large enough effect; inconclusive means small, poorly fitted or top-dose-only effect, or another doubt; inactive means no such curve, though single readings can be large; an effect the other way counts as inactive or inconclusive. Potency means the concentration at half of the fitted maximal effect.
SMILES,FEN1 inhibitor,POLB inh,Pol kappa inh,POLH inh,Pol iota inh,WRN helicase inh
O=[N+]([O-])c1ccccc1/C=C1\C=Cc2ccccc21,9%,·,-2%,·,73%,·
Cc1ccc(CNc2cc(C)nc3nc(-c4cccc(C)c4)nn23)cc1,?,-19%,-7%[60.1 µM],?,8%,·
Cc1cc(O)c(Sc2ncn[nH]2)cc1NS(=O)(=O)c1ccc(Cl)cc1,-2%,·,-4%,-14%,-11%,0%
COc1ccc(/C=N/Nc2cc(C)nc3ccccc23)cc1,40µM*,79µM*,-23%,?,?,?
CCC(C)c1cc([N+](=O)[O-])cc([N+](=O)[O-])c1OC(C)=O (configuration not stated),·,·,-8%[60.1 µM],·,·,·
CCN(CC)CCCN(c1ccccc1)C1Cc2ccccc2C1,11%[57.1 µM],·,-8%[60.1 µM],·,·,·
C(=C\c1nccc2ccccc12)/c1ccc(N2CCOCC2)cc1,-17%,·,-12%,·,35%,·
O=C(Nc1ccc2nc(-c3cccs3)[nH]c2c1)c1ccco1,-20%,32µM*,-19%,?,?,-19%
CN1CCc2c(sc(NC(=O)CSc3ccc(F)cc3)c2-c2nc3ccccc3s2)C1,-20%,33%,-17%,-2%,53%,·
CC1=CC(c2ccccc2)n2nc(N3C(=O)c4ccccc4C3=O)nc2N1 (configuration not stated),0%,-16%,45µM*,-19%,7%,-14%[57.1 µM]
O=C(NCCc1ccccc1)c1cc(Nc2ccccc2)nc2ccccc12,0%,-5%,-10%[60.1 µM],-3%,-8%,·
O=C(N/N=C/c1ccccc1C(=O)O)c1cc(-c2ccc3c4c(cccc24)CC3)n[nH]1,-24%,56µM*,-4%,?,56%,-31%
COc1cc(CCC(O)CC(=O)CCc2ccccc2)ccc1O (configuration not stated),-13%,25µM*,-22%,-12%,79µM*,0%[11.6 µM]
COc1ccc(-c2cccc(C3C4C=CCCC4(C)C(=O)N3Cc3ccccc3)c2)cc1 (configuration not stated),-16%,·,-25%,·,11%,·
O=C(CSc1nc2nn(-c3ccccc3)c(=O)c-2c2n1CCCCC2)c1ccc(O)c(O)c1,?,·,4µM*,1.8µM*,2µM*,2.8µM*
COC(=O)c1[nH]c(=O)c2ccccc2c1O,0%,0%,-7%,-22%,22µM*,-5%[57.1 µM]
CC1=NN(c2ccccc2)C(=O)/C1=C/c1ccc[nH]1,-23%,9%,-12%,-18%,-5%,-9%
C=CCc1ccccc1OCCSc1nc(-c2cccs2)nc2cc(=O)[nH]n12,-24%,25µM*,?,79µM*,?,·
CCN1/C(=C/C=C/c2sc3ccccc3[n+]2CC)Sc2ccccc21,3%,·,11µM*!,40µM*,?,40µM*
O=Cc1cccc(C=O)c1,-3%,·,-3%,·,-1%,·
O=C(COc1ccc2ccccc2c1)NNC(=O)c1ccc([N+](=O)[O-])cc1,6%,8.9µM*,-20%,79µM*,?,-17%
COc1c(Br)cc(/C=N/n2c(-c3ccccc3)n[nH]c2=S)c(O)c1Br,?,3.5µM*,2µM*,79µM*,?,?
CC(C)CN1CCC(=O)N([C@H](COc2ccccc2)Cc2ccccc2)CC1,-1%,7%,-17%,-11%,89µM*!,-7%[11.6 µM]
CCOC(=O)NNc1ccc2nonc2c1[N+](=O)[O-],40µM*,45µM*,?,10µM*,10µM*,50µM*
O=[N+]([O-])c1ccc(C=C2c3ccccc3-c3ccccc32)cc1,21%,·,13%,·,-1%,·
SMILES,FEN1 inhibitor,POLB inh,Pol kappa inh,POLH inh,Pol iota inh,WRN helicase inh
O=C(O)c1cccc2c1C(=O)c1ccc(-c3ccc(F)cc3OCc3ccccc3)cc1S2(=O)=O,-15%,·,-33%,79µM*,?,2%[11.6 µM]
Cc1ccc2nc(NC(=O)c3cc(-c4ccco4)nc4ccccc34)sc2c1,-5%,-14%,-18%,-13%,2%,-26%
COc1ccc(-c2nc(SCCOc3ccccc3Cl)n3[nH]c(=O)cc3n2)cc1,-25%,-31%,-21%,-5%,-20%,·
Cc1ccc(Nc2nc(NCc3ccco3)nc3nccnc23)cc1C,-15%,·,-14%,·,0%,·
CS(=O)(=O)N1CCN(/[N+]([O-])=N/Oc2ccc([N+](=O)[O-])cc2[N+](=O)[O-])CC1 (tested in a mixture with another compound),-17%,·,-14%,·,?,·
O=C(/C=C/c1ccco1)NC(=S)Nc1cc(-c2nc3ccccc3s2)ccc1Cl,0%,-3%,-23%,22µM*,?,?
CC(=O)c1c(C)[nH]c(C(=O)COc2ccc3ccc(=O)oc3c2)c1C,-21%,·,-34%,35µM*,?,5%[11.6 µM]
O=C(NC(=S)Nc1ccc(Cl)c(C(=O)O)c1)c1cccc(COc2ccccc2)c1,-10%,40µM*,-22%,79µM*,-11%,-6%[11.6 µM]
O=C(/C=C/c1ccco1)Nc1cccc2cccnc12,?,40µM*,28µM*,28µM*,6.3µM*,?
O=C(COC(=O)/C=C/c1ccco1)Nc1ncc(Cl)cc1Cl,8%,?,?,40µM*,35µM*,-18%[57.1 µM]
Cc1ccc(S(=O)(=O)N2CCN(c3nc(-c4cccs4)nc4nc[nH]c34)CC2)cc1,13%,·,11%,·,-4%,·
CC(C)(C)n1ncc2c(=O)n(Cc3ccccc3)cnc21,3%,·,-9%,·,10%,·
Cc1nn(-c2ccc(Cl)cc2)c(Cl)c1/C=N/NC(=O)c1ccc(NS(=O)(=O)c2cccs2)cc1,-24%,·,-16%,79µM*,-4%,-21%
Cc1ccccc1N1CC(c2nc3ccccc3n2Cc2ccc(Br)cc2)CC1=O (configuration not stated),-5%,1%,11%,-23%,15%,·
CC(NC(=O)COC(=O)c1cc([N+](=O)[O-])ccc1N1CCOCC1)c1ccccc1 (configuration not stated),-6%,-1%,-5%,-21%,22%,-15%
CN1CCN(c2ncc3nc(-c4ccccc4)c(=O)n(CCC#N)c3n2)CC1,·,·,5%[60.1 µM],·,·,·
CNC(=O)c1ccc2nc(-c3cccc(C)c3)c(-c3cccc(C)c3)nc2c1,-30%,·,-6%,·,6%,·
NS(=O)(=O)c1ccc(NC(=O)c2ccc3nccnc3c2)cc1,-8%,25%,-2%,-1%,82%,2%
